Assay results from PubChem BioAssay (NCATS).
Records with an inconclusive call do not appear. Where a call stands in place of a potency, no number is given. Activity calls are given as the source filed them. The call rests on the fitted dose curve; in most records, active means well fitted cell-killing curve with a large enough effect; inconclusive means small, poorly fitted or top-dose-only effect; inactive means flat fitted curve, though single readings scatter.

Assay: Cell Viability - LYMP2-006 (AID 978); further: nearly all actives have a fitted effect of over 60% in size
Settings: LYMP2-006 lymphoblastoid cell viability, qHTS; series mostly up to 92.2 µM
From the text: NIH Chemical Genomics Center [NCGC]
NIH Molecular Libraries Screening Centers Network [MLSCN]
National Institutes of Environmental Health Sciences [NIEHS]
National Toxicology Program [NTP]
We have developed a 1536-well cell-based assay for quantitative high throughput screening (qHTS) against a number of cell lines to determine in vitro cytotoxicity of small molecules. This particular assay uses a human lymphoblastoid cell line (LYMP2-006) purchased from Coriell Institute for Medical Research.
NCGC Assay Protocol Summary:
The CellTiter-Glo luminescent cell viability assay (Promega) is a homogeneous method to measure the number of viable cells in culture. The end point readout of this assay is based on quantitation of intracellular ATP, an indicator of metabolic activity, using the luciferase reaction. Luciferase catalyzes the oxidation of beetle Luciferin to oxyluciferin and light in the presence of ATP. The luminescent signal is proportional to amount of ATP present.
Using the CellTiter-Glo luminescent cell viability assay, the amount of cellular ATP was measured in the lymphoblastoid cell line with complete culture medium following compound treatment for 24 hours. The assay was performed in opaque white Kalypsys 1536-well plates. In the screen, tetraoctylammonium bromide was used as positive control. Library compounds were measured for their ability to cause acute toxicity in the cell line, as reflected by a decrease in intracellular ATP levels, in a concentration-dependent manner. […] AC50 values were determined from concentration-response data modeled with the standard Hill equation.
qHTS protocol for CellTiter Glo lymphoblastoid cellular assay
[Step] [Parameter] [Value] [Description]
1. Reagent; 5 uL; 2500 lymphoblastoid cells/well
2. Time; 5 hr; 37 C incubation
4. Controls; 23 nL; Tetraoctylammonium bromide 6.4pM to 92 uM
5. Time; 24 hr; 37 C incubation
6. Reagent; 5 uL; CellTiter Glo reagent
7. Time; 30 min; Room Temperature
8. Detection; Luminescence; Viewlux plate reader
Keywords: cell viability, cytotoxicity, lymphoblastoid cell line, luminescence, NTPHTS, NTPHTS_NCGC, NIEHS, DSSTox, MLSMR, MLSCN, NIH Roadmap, qHTS, NCGC
Potency means the concentration at half of the fitted maximal effect.

SMILES	Potency
CC(=O)NNc1ccccc1	inactive
O=[N+]([O-])c1cc(Cl)c(Cl)cc1Cl	inactive
O=C(Cc1ccccc1)OCc1ccccc1	inactive
BrCCc1ccccc1	inactive
N#CCCC#N	inactive
Cc1ccc(N=C=O)cc1N=C=O	inactive
CSSC	inactive
O=C(O)c1cccc(Cl)c1	inactive
c1ccoc1	inactive
C=CC(=O)OCCN(C)C	inactive
CCC(Cl)[N+](=O)[O-] (stereo not given)	inactive
BrCC(Br)C1CCC(Br)C(Br)C1 (stereo not given)	inactive
CCCCC#N	inactive
ClCC(Br)CBr (stereo not given)	inactive
ClC(Cl)C(Cl)Cl	inactive
Cc1ccc([N+](=O)[O-])cc1	inactive
Cc1ccc2c(c1N)C(=O)c1ccccc1C2=O	inactive
c1ccc(P(c2ccccc2)c2ccccc2)cc1	inactive
C=C(Cl)CCl	inactive
c1ccc(NNc2ccccc2)cc1	inactive

SMILES	Potency
C=CCBr	inactive
COc1ccccc1N	inactive
CC(C)Br	inactive
Cc1cc(-c2ccc(N)c(C)c2)ccc1N	inactive
BrCC(Br)(Br)Br	15.8 µM (active)
Nc1cc(Cl)ccc1Cl	inactive
Cc1cc(-c2cc(C)c(N)c(C)c2)cc(C)c1N	inactive
CC(C)CC(C)N (stereo not given)	inactive
CC1CC(=O)O1 (stereo not given)	inactive
NC1CCC(CC2CCC(N)CC2)CC1 (stereo not given)	inactive
Nc1ccc(Cc2ccc(N)cc2)cc1	inactive
Oc1cc(Cl)c(Cl)c(Cl)c1Cl	inactive
Clc1cccc(Cl)c1	inactive
FC(Cl)(Cl)Cl	inactive
CCCCCc1cc(O)cc(O)c1	inactive
N#C/C(N)=C(/N)C#N	inactive
Brc1ccc(Oc2ccc(Br)cc2Br)c(Br)c1	inactive
Nc1ccc([N+](=O)[O-])cc1[N+](=O)[O-]	inactive
CCCC[N+](=O)[O-]	inactive
N#CC(O)c1ccccc1 (stereo not given)	inactive
